Laboratory results reported in PMC12864922, “TDP-43 directly inhibits mRNA accumulation in neurites through modulation of mRNA stability”.
The full ranking holds about 9,900 sequences; the median of “r (bound/input frequency ratio)” is about 0.7, and the highest 2% start at about 6.5. The sample holds the highest values, similar sequences and a random draw of the others, so the mix is not that of the screen.

B1: ENSMUSG00000043670.167|Diras1 (ssRNA)
RNA: GGGAGUUCUACAGUCCGACGAUCGCUUCGAUAUCCGCAUGCUAGGUUUGGGGUGCUGAGGGUGGGGUGCCCAGCUGAGAGUCUAUCAGCAAAGUCCCUGUGUGCGGUGAUAGGACUAGUGGCUGCUGCCCUAGGGCUCUGACAGAAUCUGAGCCUCUUUGCUGGUCAUGUGUACUCUGGAGACUGUCCCCCAUGUCUGCCCUGAGUUACGGAGCCCCUGUGGUAUCUGCGAGACUGUCCAGGAGACUUGAGUGGCUCCUGGGCCUGUGUCCCACCCAGAUGAGGGUGACUUAGAAUUCUGUGUCUCUUGCGGUCGCACUAGUGUGGAAUUCUCGGGUGUCAAGG
B2: ENSMUSG00000042529.74|Kcnj12 (ssRNA)
RNA: GGGAGUUCUACAGUCCGACGAUCGCUUCGAUAUCCGCAUGCUAACUUGGGCAAGACUGUUUACAAACAAAAACAAACAAACAAACAAUCAAAAAAAAAACCCACCCCACAAAACACAAGAAAACAUUAACAGGUGGUUCAAUUUUUAAAAUUCCUGGUGUGGGGACAGUUGGAAUUCUACUCAGCGCUGCCAGGCAAGCAGCUGGACGGAGAACCCUGAGGGUUCUCAGAGGUCUGUUUUCUCCCUCACGUGGGCCAGGGCCUUAAGCGAGUUGUCAUGCUUAAGGAUGAAUCAGGCUGCUUGCUCUUGCGGUCGCACUAGUGUGGAAUUCUCGGGUGUCAAGG
B3: ENSMUSG00000032194.238|Kank2 (ssRNA)
RNA: GGGAGUUCUACAGUCCGACGAUCGCUUCGAUAUCCGCAUGCUAAAACCUCAGCAGGGCAGCAUUGAGACUCAUGGACUAAAGGAAAGUGUUCACUCUUCUAGACAAGUGGGUCUCUUGGUUUGAUGGAGUCUUACUCCGCUUGAGUUUUGUAGAAGGGGUUUGUCUAAGGCAUAGAGGCUUGGUUGGCAUAAGAAAAUAAGAUGGACAGAUGGAUGGGUGGAUGGAUGGAUGGCUGAUUGAGUGGGUGGGUGGGUGGAUGGAUGCAUAAAUGAAUAGAUGGAUGGAUGAAUGAACAGAUAGAUCUCUUGCGGUCGCACUAGUGUGGAAUUCUCGGGUGUCAAGG
B4: ENSMUSG00000028439.2|Fam219a|50:54;256:260 (ssRNA)
RNA: GGGAGUUCUACAGUCCGACGAUCGCUUCGAUAUCCGCAUGCUAGACGAGGACCUAGAUCUCAUCCCCCCCAAGUCUGUGAACCCCACCUGCAACACAUGUCAGGCCACUUCCUCCACCGCCUGCCACAUUCAGUAGUGGGCGGGGUCGCCGCGGUGCACGGGGCGCUGACCUGGGCCCGGUGGGAUGCAGCAGGAGAGACCCCUACCCUGCUGGUCCACUGGUCCCCAGCCCCGCGCCUCUUAGAGCCGCCAACCUCGUAACAGUCAUUGCUUCCUCCUAUGGUAGGACGUGUACCUCACACACUCUUGCGGUCGCACUAGUGUGGAAUUCUCGGGUGUCAAGG
B5: ENSMUSG00000058297.541|Spock2|207:211 (ssRNA)
RNA: GGGAGUUCUACAGUCCGACGAUCGCUUCGAUAUCCGCAUGCUAUUUUGAUAUCGGCUCCCCAAAGCCCAAGCCCACAGCCCUAGGAGAGAACCAGGGGCCCAUCUUUGACACCUGGGCCAUCACGAGCCCUCCCGCCUGCAGUUGUCCUAGGGAAAGACCUGGGGGUGCAAAAGGAGAUUCAAGACAUCCGUACCAAGUCAGGCAGAGCUACCCGCUUCUCAGCCCGUGUCCCACUUAAAACCGUCCGAACACAAAUCACUGAGCUUAGAGUUAAACAUUGUGGUCAAGUGCUUGGGUUCCGUCUCUUGCGGUCGCACUAGUGUGGAAUUCUCGGGUGUCAAGG
B6: ENSMUSG00000058297.519|Spock2 (ssRNA)
RNA: GGGAGUUCUACAGUCCGACGAUCGCUUCGAUAUCCGCAUGCUACACAGGAGUCGUGACCACGUGUGAUGGGUGGGCACAGGUCUGCCUUGCUCCAGCCCCCUCCCUUGGUUUCUGUUGGUACCCAUUUGGCUUUUAUCUGCUUUCUGCUUCACCACUAAGUGCGUAGGUGGGGUCUUUUGAUAUCGGCUCCCCAAAGCCCAAGCCCACAGCCCUAGGAGAGAACCAGGGGCCCAUCUUUGACACCUGGGCCAUCACGAGCCCUCCCGCCUGCAGUUGUCCUAGGGAAAGACCUGGGGGUGCAACUCUUGCGGUCGCACUAGUGUGGAAUUCUCGGGUGUCAAGG
B7: ENSMUSG00000061578.447|Ksr2 (ssRNA)
RNA: GGGAGUUCUACAGUCCGACGAUCGCUUCGAUAUCCGCAUGCUAUUUCAGAGGGGAUAGUUCCUUCUAACCUUGUACUGGGACAUCAUCUAUGUCCCCAUCCCCAGAGCUGAAUUAGAGACACCAAGUAGCCUCUUGGGUUGUUUUGUGGGGUGUUCCCCUUGCUGGUCAAAGGAGUGGAAAGCCACCUUGCUGUAAAUGCUCUUGUUUUCUGUAGCAAUCUUGAACUCUUUUUUUUUUUUGUUCGUUUGUUUGUUUGUUUGUUUGUUUGUUUUUUCAAGACAGGGUUUUUCUGUAUAGCCCUGCUCUUGCGGUCGCACUAGUGUGGAAUUCUCGGGUGUCAAGG
B8: ENSMUSG00000031028.308|Tub (ssRNA)
RNA: GGGAGUUCUACAGUCCGACGAUCGCUUCGAUAUCCGCAUGCUAGAACCCUCAGCGAGGUAGCCUUUGUUUACAGUCUAGUUUCUAGAGGGCAGUAGGACUUCCAUGCUGGGGCUGGCCUAUCUCCUGAUGAAAGAUUACAGUGCCAUCUCCUUCCCAUAGUUCUGUGUCUGCCCUCCCUCCCUGACUUUAUAGGGAGAAAUCUCCUGACAUUAGAGGUGAUAGAAACCAGAGCUUUAGUCUAGUCAGGCUGUUUCUCUGGGUUGACAAGUUUAAGGUUGAACAGGCUGAUUUCUGGAAUCUCACUCUUGCGGUCGCACUAGUGUGGAAUUCUCGGGUGUCAAGG
B9: ENSMUSG00000029028.135|Lrrc47 (ssRNA)
RNA: GGGAGUUCUACAGUCCGACGAUCGCUUCGAUAUCCGCAUGCUAAGGCAUUCUAUUGAACAGUAUUUAUUUUUCUACAACAUGUUAAUAGAAUUUUUUUUUAAAUCAGCUGUGCAUAGACAGUUGAGAACAUCAUGUUGUGAGUGUAAUCUUCUUAGAGCUUGUUUCCAGGCACCGUGCUGCCGCCAUGCUCCCAGGGCAGCAUCUGCCUUCCACGGCUGUGCUUGGAACUGUAGUGCUGGUCGUUGUUGGCACAUCUGCGCCUUGGCCAAGGAAGUUAUCUAUGUCCGUGUAGUCCUUUGUAGCUCUUGCGGUCGCACUAGUGUGGAAUUCUCGGGUGUCAAGG
B10: ENSMUSG00000031028.662|Tub (ssRNA)
RNA: GGGAGUUCUACAGUCCGACGAUCGCUUCGAUAUCCGCAUGCUACUGGACCCCAUACUGGUGACCAGCUUGGUGAGGACAGGCAAAAUUUCUCUAGCUGAGAGCACACUUAGCCAGUUUUCACGCCUAGAACAUAUAUGUCGAUUUGCACAUGAUUGUCUUUUCCUAUUUUGGAGUGGUCAGACAUUUUAUUUUUGUUCAAAAUUAUCUGGAGUUUUAGACAAACUUGCAAAACUGUGCUUUUAUUAAGUGACUUUUUGAAUAAACUUUUUGGUAUUCUGAAGCAAAUGUAUUUAUUUAUUGGUCUCUUGCGGUCGCACUAGUGUGGAAUUCUCGGGUGUCAAGG
B11: ENSMUSG00000028439.183|Fam219a (ssRNA)
RNA: GGGAGUUCUACAGUCCGACGAUCGCUUCGAUAUCCGCAUGCUAUGUGCGUGUGCGUGUGUGUAUGUGUGUGCGUGUGUGUGUGUGUGUGUUGUACCCGAGUGUGUGUUGAGCCUAUCUGUCCAGGGAACCAGAUUGGUGUCCGAGAUGAGGAAAUGGCUGUGGCCUGGGAAAUCAGUGAGAGGCCGCUUGGGAAUGAGAAUGCAGUGGACUGAAAGCACAGCCUGGCCAUCUGGAACCUGGGUUCUGGUCCCAGCCUCGGCAUUCUCCCUGAGCUCCUAAGCAAUUCCCAGGCUUCUCUAGGGCUCUUGCGGUCGCACUAGUGUGGAAUUCUCGGGUGUCAAGG
B12: ENSMUSG00000028439.182|Fam219a (ssRNA)
RNA: GGGAGUUCUACAGUCCGACGAUCGCUUCGAUAUCCGCAUGCUAUGUGUGUGUGCGUGUGCGUGUGUGUAUGUGUGUGCGUGUGUGUGUGUGUGUGUUGUACCCGAGUGUGUGUUGAGCCUAUCUGUCCAGGGAACCAGAUUGGUGUCCGAGAUGAGGAAAUGGCUGUGGCCUGGGAAAUCAGUGAGAGGCCGCUUGGGAAUGAGAAUGCAGUGGACUGAAAGCACAGCCUGGCCAUCUGGAACCUGGGUUCUGGUCCCAGCCUCGGCAUUCUCCCUGAGCUCCUAAGCAAUUCCCAGGCUUCUCUCUUGCGGUCGCACUAGUGUGGAAUUCUCGGGUGUCAAGG
B13: ENSMUSG00000028439.181|Fam219a|7:16;18:22;24:40;42:59;69:76 (ssRNA)
RNA: GGGAGUUCUACAGUCCGACGAUCGCUUCGAUAUCCGCAUGCUAUGUGCCACACACACACCCACACCCACACACAUACACACACCCACACACACACACACACAUGUACCCGACACACACAUGAGCCUAUCUGUCCAGGGAACCAGAUUGGUGUCCGAGAUGAGGAAAUGGCUGUGGCCUGGGAAAUCAGUGAGAGGCCGCUUGGGAAUGAGAAUGCAGUGGACUGAAAGCACAGCCUGGCCAUCUGGAACCUGGGUUCUGGUCCCAGCCUCGGCAUUCUCCCUGAGCUCCUAAGCAAUUCCCAGCUCUUGCGGUCGCACUAGUGUGGAAUUCUCGGGUGUCAAGG
B14: ENSMUSG00000028439.183|Fam219a|6:10;12:28;30:47;57:64 (ssRNA)
RNA: GGGAGUUCUACAGUCCGACGAUCGCUUCGAUAUCCGCAUGCUAUGUGCCACACCCACACACAUACACACACCCACACACACACACACACAUGUACCCGACACACACAUGAGCCUAUCUGUCCAGGGAACCAGAUUGGUGUCCGAGAUGAGGAAAUGGCUGUGGCCUGGGAAAUCAGUGAGAGGCCGCUUGGGAAUGAGAAUGCAGUGGACUGAAAGCACAGCCUGGCCAUCUGGAACCUGGGUUCUGGUCCCAGCCUCGGCAUUCUCCCUGAGCUCCUAAGCAAUUCCCAGGCUUCUCUAGGGCUCUUGCGGUCGCACUAGUGUGGAAUUCUCGGGUGUCAAGG
B15: ENSMUSG00000028439.182|Fam219a|1:10;12:16;18:34;36:53;63:70 (ssRNA)
RNA: GGGAGUUCUACAGUCCGACGAUCGCUUCGAUAUCCGCAUGCUAACACACACACCCACACCCACACACAUACACACACCCACACACACACACACACAUGUACCCGACACACACAUGAGCCUAUCUGUCCAGGGAACCAGAUUGGUGUCCGAGAUGAGGAAAUGGCUGUGGCCUGGGAAAUCAGUGAGAGGCCGCUUGGGAAUGAGAAUGCAGUGGACUGAAAGCACAGCCUGGCCAUCUGGAACCUGGGUUCUGGUCCCAGCCUCGGCAUUCUCCCUGAGCUCCUAAGCAAUUCCCAGGCUUCUCUCUUGCGGUCGCACUAGUGUGGAAUUCUCGGGUGUCAAGG
B16: ENSMUSG00000028439.181|Fam219a (ssRNA)
RNA: GGGAGUUCUACAGUCCGACGAUCGCUUCGAUAUCCGCAUGCUAUGUGCCUGUGUGUGUGCGUGUGCGUGUGUGUAUGUGUGUGCGUGUGUGUGUGUGUGUGUUGUACCCGAGUGUGUGUUGAGCCUAUCUGUCCAGGGAACCAGAUUGGUGUCCGAGAUGAGGAAAUGGCUGUGGCCUGGGAAAUCAGUGAGAGGCCGCUUGGGAAUGAGAAUGCAGUGGACUGAAAGCACAGCCUGGCCAUCUGGAACCUGGGUUCUGGUCCCAGCCUCGGCAUUCUCCCUGAGCUCCUAAGCAAUUCCCAGCUCUUGCGGUCGCACUAGUGUGGAAUUCUCGGGUGUCAAGG

The binders below were run against TDP-43 (Homo sapiens, UniProt Q13148 1-414) (assay: RNA Bind-n-Seq with designed 260-mer pool; 25 mM Tris-HCl, 150 mM KCl, 3 mM MgCl2, BSA (printed 500 mg/mL), 20 units/mL SUPERase IN; pH not stated; 500 nM RNA pool, 1 h, 4 C; TDP-43 5, 50, 500 nM; high values mean tight binding). Settings: protein: recombinant; tags: SBP (GST cleaved off with PreScission; pGEX-GST-SBP).
Chain of TDP-43 (Q13148 whole entry): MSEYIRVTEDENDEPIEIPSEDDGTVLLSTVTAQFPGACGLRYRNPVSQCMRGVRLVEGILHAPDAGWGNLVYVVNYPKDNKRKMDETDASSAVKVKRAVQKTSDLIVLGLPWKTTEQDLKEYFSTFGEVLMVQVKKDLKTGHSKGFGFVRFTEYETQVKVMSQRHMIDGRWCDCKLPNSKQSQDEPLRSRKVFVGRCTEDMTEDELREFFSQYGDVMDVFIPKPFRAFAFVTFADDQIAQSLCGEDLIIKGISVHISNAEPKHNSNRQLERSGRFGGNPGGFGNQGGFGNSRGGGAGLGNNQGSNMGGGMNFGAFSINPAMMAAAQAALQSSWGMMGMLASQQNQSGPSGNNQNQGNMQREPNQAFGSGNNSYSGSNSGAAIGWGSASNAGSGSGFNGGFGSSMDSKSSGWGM
Procedure, shortened: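 The incubation lasted 1 h at 4 °C and used 500 nM of an in vitro-transcribed 260-nt 3′ UTR oligo pool with recombinant SBP-tagged TDP-43 at 5, 50 or 500 nM immobilized on streptavidin beads. It took place in 25 mM Tris-HCl, 150 mM KCl, 3 mM MgCl2, BSA and SUPERase IN. Bound RNA was washed, eluted with biotin, converted to cDNA, PCR-amplified and sequenced to give R, each oligo's normalized abundance in the bound sample divided by that in input. Two independent protein batches provided the duplicates.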

Point of comparison: B3, binding signal 0.95 R (bound/input frequency ratio). Against it:
- B1 — higher, 1.03 R (bound/input frequency ratio)
- B2 — higher, 1.56 R (bound/input frequency ratio)
- B4 — lower, 0.757 R (bound/input frequency ratio)
- B5 — lower, 0.821 R (bound/input frequency ratio)
- B6 — lower, 0.833 R (bound/input frequency ratio)
- B7 — higher, 2.55 R (bound/input frequency ratio)
- B8 — lower, 0.194 R (bound/input frequency ratio)
- B9 — lower, 0.359 R (bound/input frequency ratio)
- B10 — lower, 0.163 R (bound/input frequency ratio)
- B11 — higher, 5.72 R (bound/input frequency ratio)
- B12 — higher, 6.82 R (bound/input frequency ratio)
- B13 — higher, 3.16 R (bound/input frequency ratio)
- B14 — higher, 2.29 R (bound/input frequency ratio)
- B15 — higher, 3.29 R (bound/input frequency ratio)
- B16 — higher, 6.58 R (bound/input frequency ratio)
